From PubChem
Prostate diff = LNCaP prostate cell differentiation activation. hit rate 0.56% among 24,000. side scatter shift, % at 10 µM. flow cytometry side scatter, 4 d;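 active means side scatter shift above 30%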;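 further: androgen-responsive LNCaP prostate cancer cells in charcoal-stripped serum medium; higher shift means more granular cells and more differentiation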
S aureus QS inh = S. aureus quorum sensing inhibition. S. aureus RN6390 RNAIII-GFP reporter, AIP-induced, flow cytometry 3 h. hit rate 0.3% among 24,000. inhibition, % at 2 µM;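 active means share of bacteria positive for the green fluorescent reporter and its mean brightness both inhibited by 50% or more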
26S disassembly = blocks ATP-dependent breakdown of the yeast 26S proteasome; anti-FLAG beads, GFP-proteasome disassembly, flow cytometry; inhibition of disassembly, % (no concentration beside the values); hit rate 0.2% among 24,000; AID 751;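 active means inhibition of disassembly above about 33%, limit read from the data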;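 further: higher percent means more bead fluorescence retained so stronger block of disassembly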
Large screens that a line does not name were inactive. Rows were chosen to be rich in hits. Some 0.91% of all compounds tested hit in one or more screens of this group.

Cc1ccc2c(c1)[C@@H]1CN(C)CC[C@@H]1N2C(=O)Nc1cccc(C(F)(F)F)c1	Prostate diff 55.0
O=C(Cn1ncc2c3ccccc3n(Cc3ccc(F)cc3)c2c1=O)N1CCC2(CC1)OCCO2	none
CCOc1ccc(C2SCC(=O)Nc3c2c(=O)[nH]n3C2CCCCCC2)cc1 (stereo not drawn)	Prostate diff 34.0
COc1ccc(C2SCC(=O)Nc3c2c(=O)[nH]n3C2CCCCCC2)cc1OC (stereo not drawn)	none
Cc1ccc2c(c1)C1CN(C)CCC1N2C(=O)c1ccc(Br)o1 (stereo not drawn)	none
CC(C(=O)N1CCC2(CC1)OCCO2)C1Sc2ccccc2NC1=O (stereo not drawn)	none
